Assay results: PubChem BioAssay
Records with an inconclusive call do not appear. Activity calls are given as the source filed them.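 The calls were made as follows, unless noted: active = response below a set limit, under 55% cells CD8-positive and vesicle-bound, and CD8 cells' 90th-percentile brightness under 279; inactive = the rest.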

How the values were obtained:
[1] = rapamycin-like changes in RPL19A-GFP expression – cell-based, S. cerevisiae, multiplex flow cytometry, primary screen (AID 1862; in the data active = percent of DMSO control GFP below about 86%;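 also: lower values mimic rapamycin by blocking the RPL19A rise seen in DMSO cells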); settings: S. cerevisiae RPL19A-GFP strain, flow cytometry fluorescence, 3 h; at 10 µM; stronger effect = lower value
[2] = TOR pathway GLN3 branch reporter MEP2-GFP changes – S. cerevisiae, multiplex flow cytometry, primary screen (AID 1867;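 active = GFP response, as percent of the DMSO control, above the screen-wide mean plus 3 SD, about 139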;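 also: median GFP channel fluorescence of barcode-gated MEP2-GFP cells measured by flow cytometry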); settings: S. cerevisiae MEP2-GFP strain, 3 h, at 10 µM, stronger effect = higher value, 100% means same as DMSO wells
[3] = TOR pathway RTG branch CIT2 reporter changes – S. cerevisiae, GFP fusion, multiplex flow cytometry, primary screen (AID 1870;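 active = percent response above a set limit, the screen-wide mean plus 3 SD, cut at about 130% in these data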;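 also: barcoded CIT2-GFP strain pooled with four other GFP strains with rapamycin as positive control; median GFP fluorescence per well over plate mean of DMSO wells so 100% = DMSO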); settings: S. cerevisiae CIT2-GFP expression, 3 h, at 10 µM, stronger effect = higher value
[4] = TOR pathway LAP4-GFP level changes – S. cerevisiae, multiplex flow cytometry, primary screen (AID 1873;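 active = GFP signal, as percent of the solvent control, above the screen mean plus 3 SD, about 149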); settings: S. cerevisiae LAP4-GFP expression, 3 h, at 10 µM, stronger effect = higher value
[5] = yeast AGP1-GFP level changes, GLN3 branch – cell-based, multiplex flow cytometry, S. cerevisiae, primary screen (AID 1887;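 active = GFP signal above the screen-wide mean plus 3 SD, that is over about 124.5% of the solvent control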;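 also: AGP1-GFP fusion strain of S. cerevisiae within a five-strain barcoded multiplex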); settings: 3 h, at 10 µM, stronger effect = higher value
[6] = reduced mouse 2C T cell binding to pMHC/ICAM-1 vesicles – MLPCN validation set, flow cytometry, LFA-1/ICAM-1 modulator project, pilot screen (AID 2523); settings: 2C mouse CD8+ T cells, at 7 µM, stronger effect = lower value; double positive events: measured here: CD8+/vesicle+ event percentage;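 as to vesicle binding response: mean PE anti-B7-1 fluorescence of CD8+ cells relative to row control; 100% = QL9-loaded vesicles with DMSO vehicle in the same plate row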
[7] = molecular target: Integrin beta-1 (Homo sapiens) + Integrin alpha-4 (Homo sapiens) (UniProt P13612+P05556); assay: alpha4beta1 integrin LIBS antibody binding reduction – U937 cells, HUTS-21 mAb, flow cytometry, validation set, VLA-4 allosteric modulator project, pilot screen (AID 2674;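 active = inhibition above 50%, about 3 SD of the validation set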;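 also: antibody binding induced by the VLA-4 ligand LDV present at three times its Kd; 0% = LDV ligand with antibody and no compound and 100% = antibody without LDV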); settings: HUTS-21 LIBS mAb binding, at 6.7 µM, stronger effect = higher value, binding induced by LDV ligand
Sequence of Integrin beta-1 (Homo sapiens) + Integrin alpha-4 (Homo sapiens) (P05556 whole entry, looked up): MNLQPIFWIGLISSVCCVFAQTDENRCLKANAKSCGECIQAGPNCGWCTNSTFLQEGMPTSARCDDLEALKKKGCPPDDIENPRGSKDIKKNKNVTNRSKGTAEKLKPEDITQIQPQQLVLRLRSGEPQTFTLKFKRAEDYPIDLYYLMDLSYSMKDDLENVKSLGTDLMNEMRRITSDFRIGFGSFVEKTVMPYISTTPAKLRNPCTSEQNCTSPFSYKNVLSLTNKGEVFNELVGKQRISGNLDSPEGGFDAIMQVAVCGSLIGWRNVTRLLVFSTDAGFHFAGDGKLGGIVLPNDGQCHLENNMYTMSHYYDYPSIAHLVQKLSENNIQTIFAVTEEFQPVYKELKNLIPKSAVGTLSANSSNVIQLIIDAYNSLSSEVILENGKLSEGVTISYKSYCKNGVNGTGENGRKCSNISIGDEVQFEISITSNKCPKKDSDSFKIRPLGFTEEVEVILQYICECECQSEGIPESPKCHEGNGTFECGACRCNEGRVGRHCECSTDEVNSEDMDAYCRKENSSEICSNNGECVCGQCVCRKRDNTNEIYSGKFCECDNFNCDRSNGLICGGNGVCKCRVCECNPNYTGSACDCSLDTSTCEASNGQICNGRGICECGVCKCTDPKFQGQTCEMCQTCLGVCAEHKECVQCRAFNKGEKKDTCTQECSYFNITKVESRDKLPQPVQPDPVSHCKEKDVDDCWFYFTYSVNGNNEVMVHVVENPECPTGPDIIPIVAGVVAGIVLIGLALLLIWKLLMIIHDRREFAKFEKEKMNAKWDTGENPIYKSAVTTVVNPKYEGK
Sequence of Integrin beta-1 (Homo sapiens) + Integrin alpha-4 (Homo sapiens) (P13612 whole entry, looked up): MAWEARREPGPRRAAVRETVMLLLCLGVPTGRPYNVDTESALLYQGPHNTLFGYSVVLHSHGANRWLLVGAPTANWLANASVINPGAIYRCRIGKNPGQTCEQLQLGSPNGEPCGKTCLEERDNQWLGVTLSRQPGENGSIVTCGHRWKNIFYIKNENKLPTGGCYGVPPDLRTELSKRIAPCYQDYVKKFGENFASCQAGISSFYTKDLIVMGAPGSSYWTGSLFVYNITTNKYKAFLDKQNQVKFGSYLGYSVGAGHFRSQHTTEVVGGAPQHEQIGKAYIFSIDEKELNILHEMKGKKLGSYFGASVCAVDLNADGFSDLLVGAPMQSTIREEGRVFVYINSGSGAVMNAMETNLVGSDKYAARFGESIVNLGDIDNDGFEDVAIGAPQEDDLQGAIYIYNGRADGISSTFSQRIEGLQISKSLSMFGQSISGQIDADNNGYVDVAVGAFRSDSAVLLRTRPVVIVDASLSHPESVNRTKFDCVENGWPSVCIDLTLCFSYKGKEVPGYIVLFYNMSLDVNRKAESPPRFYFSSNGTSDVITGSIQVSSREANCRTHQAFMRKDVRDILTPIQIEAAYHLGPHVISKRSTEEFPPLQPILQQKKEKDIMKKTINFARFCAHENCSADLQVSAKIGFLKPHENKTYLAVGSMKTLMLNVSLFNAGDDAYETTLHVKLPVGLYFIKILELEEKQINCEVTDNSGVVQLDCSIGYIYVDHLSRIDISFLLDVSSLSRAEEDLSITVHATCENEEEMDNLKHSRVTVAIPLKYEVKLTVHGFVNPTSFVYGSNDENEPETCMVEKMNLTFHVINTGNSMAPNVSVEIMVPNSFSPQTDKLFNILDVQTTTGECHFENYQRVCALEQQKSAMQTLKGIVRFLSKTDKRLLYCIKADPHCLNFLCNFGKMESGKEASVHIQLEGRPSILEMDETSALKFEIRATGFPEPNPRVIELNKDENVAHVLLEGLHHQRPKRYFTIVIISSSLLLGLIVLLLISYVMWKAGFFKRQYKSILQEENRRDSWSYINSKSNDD

[8] = calorie-restriction mimetic ROS inhibitors, yeast – validation compound set, pilot screen (AID 2706;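 active = superoxide response below 65% of plate, a cut near 3 SD across the whole screen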;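 also: yeast exposed to compound for one week at 30 degrees C before staining; 100% = mean of all compound wells on the same plate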); settings: S. cerevisiae aging, superoxide DHE fluorescence; at 10 µM; stronger effect = lower value
[9] = molecular target: Beta-adrenergic receptor kinase 1 (Homo sapiens) (UniProt P25098); assay: GRK2 binders displacing RNA aptamer, biochemical, validation, human GRK2, bead flow cytometry (AID 488806;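 active = aptamer binding inhibition above 30%, about 3 SD of noise from non-fluorescent compounds; inactive = inhibition at or below 30%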); settings: bead-bound GRK2, FAM-aptamer displacement, at 10 µM, stronger effect = higher value
Sequence of Beta-adrenergic receptor kinase 1 (Homo sapiens) (P25098 whole entry, looked up): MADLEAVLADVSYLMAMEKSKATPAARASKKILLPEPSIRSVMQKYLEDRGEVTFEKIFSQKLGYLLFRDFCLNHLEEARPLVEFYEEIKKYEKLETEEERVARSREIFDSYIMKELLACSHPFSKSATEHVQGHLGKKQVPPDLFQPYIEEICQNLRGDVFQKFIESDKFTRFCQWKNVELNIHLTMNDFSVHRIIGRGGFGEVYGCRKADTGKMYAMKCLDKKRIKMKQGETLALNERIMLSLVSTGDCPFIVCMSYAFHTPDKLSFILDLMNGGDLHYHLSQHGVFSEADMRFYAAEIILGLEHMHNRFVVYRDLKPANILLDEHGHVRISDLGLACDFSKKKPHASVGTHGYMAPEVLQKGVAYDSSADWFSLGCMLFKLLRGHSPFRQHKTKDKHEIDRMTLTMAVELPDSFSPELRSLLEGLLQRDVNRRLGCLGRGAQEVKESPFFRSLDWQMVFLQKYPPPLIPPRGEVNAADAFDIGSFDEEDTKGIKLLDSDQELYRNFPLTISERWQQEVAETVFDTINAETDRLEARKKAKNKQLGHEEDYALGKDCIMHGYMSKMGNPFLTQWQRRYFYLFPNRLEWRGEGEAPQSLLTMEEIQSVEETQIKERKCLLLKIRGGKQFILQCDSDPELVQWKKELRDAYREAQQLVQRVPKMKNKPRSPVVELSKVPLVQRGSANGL

[10] = molecular target: Beta-2 adrenergic receptor (Homo sapiens) (UniProt P07550); assay: agonist-induced loss of surface beta2AR – cell-based, FAP fluorogen, flow cytometry, validation set, pilot screen (AID 504459;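 active = percent response above 42, roughly 3 SD of non-fluorescent test compounds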;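 also: agonist-driven loss of surface beta2AR via internalization measured by FAP dye flow cytometry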); settings: Am2.2-beta2AR cells, at 10 µM, stronger effect = higher value
Sequence of Beta-2 adrenergic receptor (Homo sapiens) (P07550 whole entry, looked up): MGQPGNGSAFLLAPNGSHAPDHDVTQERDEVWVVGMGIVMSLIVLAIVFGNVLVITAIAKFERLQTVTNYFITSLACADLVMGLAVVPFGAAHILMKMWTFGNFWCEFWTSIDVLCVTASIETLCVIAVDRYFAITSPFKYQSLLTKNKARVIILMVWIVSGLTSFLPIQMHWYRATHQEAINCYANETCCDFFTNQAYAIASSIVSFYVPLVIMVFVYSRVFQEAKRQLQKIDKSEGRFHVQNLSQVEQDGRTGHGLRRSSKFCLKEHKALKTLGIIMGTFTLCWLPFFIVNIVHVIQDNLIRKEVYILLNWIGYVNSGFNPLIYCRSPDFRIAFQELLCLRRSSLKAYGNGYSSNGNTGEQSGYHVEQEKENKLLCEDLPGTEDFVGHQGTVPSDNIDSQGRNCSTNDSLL

[11] = molecular target: AP-2 complex subunit beta (Homo sapiens) (UniProt P63010); assay: beta-arrestin/AP2 interaction blockers – biochemical, validation set, GST-AP2 beads, flow cytometry, pilot screen (AID 504541;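 active = inhibition above 54%, about 3 SD of non-fluorescent compounds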;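 also: AP2 carries R879A mutation and is captured from E. coli lysate; bead-bound FITC arrestin peptide fluorescence measuring arrestin peptide binding to AP2; 0% = DMSO wells and 100% = excess unlabeled arrestin peptide control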); settings: FITC arrestin peptide, at 10 µM, stronger effect = higher value, AP2 beta2 appendage fragment, R879A mutant
Sequence of AP-2 complex subunit beta (Homo sapiens) (P63010 whole entry, looked up, the tested form may be a part, one chain of several): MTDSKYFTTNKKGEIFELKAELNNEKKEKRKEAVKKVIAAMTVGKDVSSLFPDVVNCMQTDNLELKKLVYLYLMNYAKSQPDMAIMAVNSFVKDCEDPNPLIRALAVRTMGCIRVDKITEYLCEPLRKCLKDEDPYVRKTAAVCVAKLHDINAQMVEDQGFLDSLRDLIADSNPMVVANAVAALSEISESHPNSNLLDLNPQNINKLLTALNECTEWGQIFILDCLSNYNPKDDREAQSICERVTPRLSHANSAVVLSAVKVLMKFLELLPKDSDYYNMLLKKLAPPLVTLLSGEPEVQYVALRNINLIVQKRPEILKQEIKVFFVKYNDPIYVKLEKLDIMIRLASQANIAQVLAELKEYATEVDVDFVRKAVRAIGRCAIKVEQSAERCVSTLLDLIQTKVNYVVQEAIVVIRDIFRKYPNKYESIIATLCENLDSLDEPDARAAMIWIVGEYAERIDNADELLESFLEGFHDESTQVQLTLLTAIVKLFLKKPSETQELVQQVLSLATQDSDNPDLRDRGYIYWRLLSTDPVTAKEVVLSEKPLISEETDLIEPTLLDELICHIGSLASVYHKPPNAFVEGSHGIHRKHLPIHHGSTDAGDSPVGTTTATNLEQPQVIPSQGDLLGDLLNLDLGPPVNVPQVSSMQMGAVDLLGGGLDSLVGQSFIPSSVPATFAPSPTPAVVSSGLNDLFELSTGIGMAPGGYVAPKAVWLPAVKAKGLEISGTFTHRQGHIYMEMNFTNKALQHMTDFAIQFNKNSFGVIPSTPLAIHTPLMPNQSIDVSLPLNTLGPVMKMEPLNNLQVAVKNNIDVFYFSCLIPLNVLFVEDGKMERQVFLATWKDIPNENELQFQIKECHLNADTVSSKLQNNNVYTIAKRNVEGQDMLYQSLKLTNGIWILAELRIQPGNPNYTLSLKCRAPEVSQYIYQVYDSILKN

[12] = cytosolic pH regulators acting via V-ATPase – S. cerevisiae, pHLuorin, HTS validation (AID 504600; in the data active = response above about 15%;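 also: plate controls were DMSO for no effect and reference compound for full effect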); settings: V-ATPase proton transport, at 10 µM, stronger effect = higher value
[13] = tested on: anti-desmoglein-3 scFv antibody binding to human DSG3; assay: blockers of pathogenic pemphigus antibody–desmoglein-3 binding – biochemical, validation compound set, bead-based, flow cytometry, pilot screen (AID 588368;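 active = binding below the plate cutoff, the plate median minus 3 SD, with a reading above zero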;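 also: signal is the median channel fluorescence of bead-bound GFP antibody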); settings: Protein G beads, DSG3-Fc, scFv-GFP binding, at 10 µM, stronger effect = lower value
[14] = Nile Red efflux blockade in pump-expressing yeast – validation compound set, multiplex, phenotypic, pilot screen (AID 588506;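 active = efflux inhibition above 0.42, the validation set average plus 4 SD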;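 also: Nile Red retained in cells so higher fluorescence means more efflux inhibition; 0 = negative control wells and 1 = enniatin B 25 µM full block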); settings: S. cerevisiae pump-expressing triplex, Nile Red efflux flow cytometry; at 10 µM; stronger effect = higher value; the pumps come from Candida albicans
[15] = molecular target: ATP-binding cassette sub-family B member 6 (Homo sapiens) (UniProt Q9NP58); assay: blockers of ABCB6-driven porphyrin uptake – K562-ABCB6 cells, flow cytometry, validation set, pilot screen (AID 588550;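 active = inhibition above the screen-wide mean plus 3 SD, about 51%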;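 also: 0% = DMSO wells and 100% = benzethonium chloride 70 µM positive control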); settings: K562-ABCB6 porphyrin accumulation, 1 h, at 10 µM, stronger effect = higher value
Sequence of ATP-binding cassette sub-family B member 6 (Homo sapiens) (Q9NP58 whole entry, looked up): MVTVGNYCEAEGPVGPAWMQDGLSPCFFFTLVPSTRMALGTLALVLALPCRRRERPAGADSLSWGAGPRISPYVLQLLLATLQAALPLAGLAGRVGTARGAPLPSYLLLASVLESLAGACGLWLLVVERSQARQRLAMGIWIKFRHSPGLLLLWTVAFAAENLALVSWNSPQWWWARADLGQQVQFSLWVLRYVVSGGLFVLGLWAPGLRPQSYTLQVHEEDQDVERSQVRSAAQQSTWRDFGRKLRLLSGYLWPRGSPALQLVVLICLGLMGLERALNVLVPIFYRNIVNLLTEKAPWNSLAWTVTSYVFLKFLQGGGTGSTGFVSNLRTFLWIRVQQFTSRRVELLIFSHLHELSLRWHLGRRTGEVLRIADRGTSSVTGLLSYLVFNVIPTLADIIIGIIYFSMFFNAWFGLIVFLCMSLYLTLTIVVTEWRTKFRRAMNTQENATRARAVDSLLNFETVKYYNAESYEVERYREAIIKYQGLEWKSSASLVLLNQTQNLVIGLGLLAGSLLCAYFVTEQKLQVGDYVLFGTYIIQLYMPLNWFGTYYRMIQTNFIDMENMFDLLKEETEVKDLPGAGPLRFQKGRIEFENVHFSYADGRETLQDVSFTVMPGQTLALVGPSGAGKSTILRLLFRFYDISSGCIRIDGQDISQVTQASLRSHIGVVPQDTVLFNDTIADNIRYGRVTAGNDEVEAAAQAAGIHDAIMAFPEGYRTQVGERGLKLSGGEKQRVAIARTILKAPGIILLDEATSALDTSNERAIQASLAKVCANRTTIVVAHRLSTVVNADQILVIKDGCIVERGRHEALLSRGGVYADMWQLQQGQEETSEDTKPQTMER

[16] = AML differentiation inducers, ER-HoxA9 marrow cells – cell-based, GFP/MAC1 double positive, flow cytometry, validation set, primary screen (AID 588685;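 active = differentiation response of at least 50%, scaled between solvent and reference control, from cells with both markers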;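 also: compound exposure lasts four days before antibody staining and flow analysis; 0% = DMSO wells and 100% = 5 µM fulvestrant positive control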); settings: stronger effect = higher value, normalized: vehicle 0, fulvestrant 100

Cc1ccc2c(c1)c(C)cc(=O)n2CCC(=O)O
inactive: percent of DMSO control GFP [1] 101% | GFP response vs DMSO [2] 102% | percent response of DMSO control [3] 98.6% | GFP response vs DMSO [4] 116% | GFP response, % of DMSO [5] 102% | vesicle binding response [6] 210% | inhibition [7] 13.2% | superoxide response (% of plate) [8] 97.2% | aptamer binding inhibition [9] 17% | response [10] 4.73% | inhibition [11] 11.3% | response [12] 1.4% | binding (% of control) [13] 101% | efflux inhibition (fraction of control) [14] -0.24 | inhibition [15] 3% | differentiation response [16] -20%
61.6%: double positive events [6]

C[C@H]([C@@H](N)C(=O)N[C@@H](C(=O)O)[C@@H]1O[C@H](n2ccc(=O)[nH]c2=O)[C@@H](O)[C@H]1O)[C@@H](O)c1ccc(O)cn1
59.1%: double positive events [6]
inactive: percent of DMSO control GFP [1] 91.5% | GFP response vs DMSO [2] 130% | percent response of DMSO control [3] 93.9% | GFP response vs DMSO [4] 82.5% | GFP response, % of DMSO [5] 84.5% | vesicle binding response [6] 184% | inhibition [7] -9.06% | superoxide response (% of plate) [8] 117% | aptamer binding inhibition [9] 7% | response [10] -4.72% | inhibition [11] 5.36% | response [12] 2.7% | binding (% of control) [13] 104% | efflux inhibition (fraction of control) [14] -0.06 | inhibition [15] 9% | differentiation response [16] 4.09%

CCCCC(=O)O[C@H]1CC[C@H]2[C@@H]3CCc4cc(O)ccc4[C@H]3CC[C@]12C
active: response [10] 52.1%
62.5%: double positive events [6]
inactive: percent of DMSO control GFP [1] 100% | GFP response vs DMSO [2] 105% | percent response of DMSO control [3] 109% | GFP response vs DMSO [4] 125% | GFP response, % of DMSO [5] 116% | vesicle binding response [6] 210% | inhibition [7] 29.5% | superoxide response (% of plate) [8] 93.8% | aptamer binding inhibition [9] -4% | inhibition [11] 30.7% | response [12] -0.48% | binding (% of control) [13] 106% | efflux inhibition (fraction of control) [14] -0.17 | inhibition [15] -1% | differentiation response [16] -6.96%

C=CCNc1nc2c(c(=O)n(C)c(=O)n2C)n1CC(=C)C
63.3%: double positive events [6]
inactive: percent of DMSO control GFP [1] 101% | GFP response vs DMSO [2] 101% | percent response of DMSO control [3] 101% | GFP response vs DMSO [4] 91.6% | GFP response, % of DMSO [5] 103% | vesicle binding response [6] 176% | inhibition [7] -16.1% | superoxide response (% of plate) [8] 103% | aptamer binding inhibition [9] 3% | response [10] -5.19% | inhibition [11] 8.24% | response [12] -4.28% | binding (% of control) [13] 104% | efflux inhibition (fraction of control) [14] -0.38 | inhibition [15] 3% | differentiation response [16] -1.88%

COc1ccccc1/C=C/C(=O)OCCN1CCOCC1
56.7%: double positive events [6]
inactive: percent of DMSO control GFP [1] 99.8% | GFP response vs DMSO [2] 119% | percent response of DMSO control [3] 114% | GFP response vs DMSO [4] 79.8% | GFP response, % of DMSO [5] 103% | vesicle binding response [6] 229% | inhibition [7] -8.09% | superoxide response (% of plate) [8] 126% | aptamer binding inhibition [9] -4% | response [10] -13.3% | inhibition [11] 0.96% | response [12] -0.97% | binding (% of control) [13] 106% | efflux inhibition (fraction of control) [14] 0.27 | inhibition [15] -9% | differentiation response [16] -4.91%

CCCCNc1ccc(C(=O)OCCN(C)C)cc1
inactive: percent of DMSO control GFP [1] 101% | GFP response vs DMSO [2] 109% | percent response of DMSO control [3] 98.9% | GFP response vs DMSO [4] 103% | GFP response, % of DMSO [5] 97.3% | vesicle binding response [6] 212% | inhibition [7] 5.77% | superoxide response (% of plate) [8] 106% | aptamer binding inhibition [9] -1% | response [10] -12.7% | inhibition [11] 5.38% | response [12] -3.28% | binding (% of control) [13] 101% | efflux inhibition (fraction of control) [14] -0.01 | inhibition [15] 15% | differentiation response [16] 19.8%
63.6%: double positive events [6]

CNC(=O)Oc1ccc2c(c1)[C@]1(C)CCN(C)[C@@H]1N2C
62.8%: double positive events [6]
inactive: percent of DMSO control GFP [1] 104% | GFP response vs DMSO [2] 102% | percent response of DMSO control [3] 86% | GFP response vs DMSO [4] 112% | GFP response, % of DMSO [5] 122% | vesicle binding response [6] 183% | inhibition [7] 5.69% | superoxide response (% of plate) [8] 98.7% | aptamer binding inhibition [9] 3% | response [10] -21.5% | inhibition [11] -9.24% | response [12] -0.59% | binding (% of control) [13] 104% | efflux inhibition (fraction of control) [14] 0.12 | inhibition [15] 4% | differentiation response [16] -4.99%

O=C(COc1ccc2c(-c3ccccc3)cc(=O)oc2c1)NCc1cccs1
64.6%: double positive events [6]
inactive: percent of DMSO control GFP [1] 97.5% | GFP response vs DMSO [2] 96.6% | percent response of DMSO control [3] 85.4% | GFP response vs DMSO [4] 102% | GFP response, % of DMSO [5] 102% | vesicle binding response [6] 214% | inhibition [7] -3.67% | superoxide response (% of plate) [8] 92.2% | aptamer binding inhibition [9] -2% | response [10] -25.8% | inhibition [11] 26.5% | response [12] -7% | binding (% of control) [13] 102% | efflux inhibition (fraction of control) [14] 0.12 | inhibition [15] 14% | differentiation response [16] 6.83%

CCOC(=O)n1c(=O)oc2ccccc21
inactive: percent of DMSO control GFP [1] 97% | GFP response vs DMSO [2] 104% | percent response of DMSO control [3] 102% | GFP response vs DMSO [4] 102% | GFP response, % of DMSO [5] 107% | vesicle binding response [6] 196% | inhibition [7] 6.55% | superoxide response (% of plate) [8] 105% | aptamer binding inhibition [9] 7% | response [10] -19.8% | inhibition [11] -0.08% | response [12] 10.2% | binding (% of control) [13] 107% | efflux inhibition (fraction of control) [14] 0.08 | inhibition [15] 3% | differentiation response [16] -4.99%
62.5%: double positive events [6]
